HCV inh: blocks hepatitis C virus; Huh7.5.1 HCVcc-Cre infection, luciferase reporter, 44 h; Potency, µM (titrated, usually from 41.8 µM), hits mostly inhibitors; 340,000 tested, 3.4% active; AID 651820
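Seed cells (1,000/well) for 4 h; treat with compound and infect with HCVcc-Cre, moi about 0.5. Incubate 44 h, then detect luciferase activity.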
FMDV inh: foot and mouth disease virus antiviral activity | FMDV antiviral cell-based qHTS | Potency, µM (titrated, usually from 57.9 µM), actives largely listed as inhibitors | 410,000 tested, 1.2% active; calls by dose curve; tested in HEK293T cells; further: read-out not given here; nearly all actives have a fitted effect of over 45% in size
FBPA Giardia inh: inhibitors of Giardia lamblia fructose-1,6-bisphosphate aldolase; A8B2U2; purified Giardia FBPA; Potency, µM (doses to about 59.6 µM), usual class: inhibitors; 290,000 tested, 0.71% active; further: nearly all actives have a fitted effect of over 55% in size
Target sequence (A8B2U2 whole entry, looked up): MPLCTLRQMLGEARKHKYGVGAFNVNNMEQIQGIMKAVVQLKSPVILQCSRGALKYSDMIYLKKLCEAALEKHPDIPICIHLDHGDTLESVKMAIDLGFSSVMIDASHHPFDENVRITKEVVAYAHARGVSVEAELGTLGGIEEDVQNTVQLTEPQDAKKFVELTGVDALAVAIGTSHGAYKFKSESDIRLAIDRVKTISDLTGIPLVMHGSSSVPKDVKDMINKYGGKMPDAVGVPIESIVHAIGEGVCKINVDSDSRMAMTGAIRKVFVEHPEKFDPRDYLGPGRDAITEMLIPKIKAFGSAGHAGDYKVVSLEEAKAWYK
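Giardia FBPA (40 nM reagent) was preincubated 10 min at RT with compound (up to 57.5 uM final), then substrate plus GAPDH/TPI/NAD/arsenate coupling system with diaphorase/resazurin was added; resorufin fluorescence (525/598 nm) was read after 20 min.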
Marburg entry inh: Marburg virus entry inhibition; Marburg virus pseudotyped entry inhibition, cell reporter; Potency, µM (doses to about 37.8 µM), hits mostly inhibitors; 300,000 tested, 1.8% active; AID 540276; calls by dose curve; tested in HEK293 cells
HCMV inh: blocks human cytomegalovirus replication. HFF cells, HCMV-luciferase reporter, 72 h; active compounds read low. activity change, negative = inhibition, % at 57.5 µM. 410,000 tested, 4.5% active. AID 1259415; in the data active means activity change below about -60%; inconclusive means no clear call, values can overlap the other calls; inactive means above about -39%
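After 16 h attachment at 37C, HFF cells received test compound and HCMV-luciferase (1 PFU/cell); reporter luminescence read 72 h later, data normalized against buffer-only and known inhibitor Salinomycin.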
Lassa entry inh: Lassa virus entry inhibition; Lassa virus pseudotype entry inhibition, cell reporter; Potency, µM (doses to about 37.9 µM), actives largely listed as inhibitors; 300,000 tested, 1.2% active; calls by dose curve; tested in HEK293 cells; further: nearly all actives have a fitted effect of over 50% in size
A number is an active result; - = inactive; ? = inconclusive; . = no result given; + = active, no number; ! = not active in a repeat; [ ] = another dose, or the depositor's remark. Most compounds without a hit are left out; they make up all but 8.3% or so of the library. Unless noted, the call rests on the fitted dose curve; in most records, active means well fitted curve in the direction sought with a large enough effect; inconclusive means small, poorly fitted or top-dose-only effect, or another doubt; inactive means no such curve, though single readings can be large; an effect the other way counts as inactive or inconclusive.

SMILES	HCV inh	FMDV inh	FBPA Giardia inh	Marburg entry inh	HCMV inh	Lassa entry inh
COc1ccc(-c2nc(-c3ccccc3)ncc2S(C)(=O)=O)cc1	-	-	-	-	-	-
C=CS(=O)(=O)c1sc(Cl)c(N2CCOCC2)c1[N+](=O)[O-]	?	25.1µM	-	5.01µM	-72.5	3.16µM
CCSC(N)=Nc1ccc(C(F)(F)F)cc1	.	.	-	-	.	.
Cc1ccc(NCc2ccccc2O)cc1	?	-	-	-	-	-
Cc1cccc(NC(=O)c2cc(-c3ccccn3)nc3ccccc23)c1C	?	14µM	-	?	-	?
Cn1nnc(NC(=S)NC(=O)c2cc(Cl)ccc2Cl)n1	-	-	.	.	+	.
Cc1ccc(NC(=O)c2ccc(Nc3ccccc3F)nc2)cc1	?	-	-	-	-	-
c1ccc2c(N3CCNCC3)nc(-c3ccoc3)nc2c1	.	-	-	.	.	.
Cc1ccc2nc(SCC(=O)c3ccccc3)nc(=O)n2c1	-	-	.	?	-	10µM
Cc1ccc(S(=O)(=O)N2CCN(c3ncnc4scc(-c5ccc(F)cc5)c34)CC2)cc1	?	?	.	?	-	-
C=C(C)CNC(=S)NNC(=O)CCn1c2ccccc2c2ccccc21	-	-	-	?	-	-
CCn1cc(C2=NC(C)(C)CO2)c2ccccc21	3.2µM	-	-	-	-	-
Cc1ccc(N2CC(NC(=O)c3cccc(Cl)c3)CC2=O)cc1C (stereo not drawn)	.	-	.	.	-	-
CCN(CC)CCN(C(=O)c1cc2ccccc2cc1OC)c1nc2ccc(OC)cc2s1	11.2µM	-	?	.	-	.
Cc1cc(C)nc(-n2nc(C)cc2Nc2ccccc2)n1	10µM	?	-	?	-66	-
Cc1ccc(Cn2ccsc2=NC(=O)COC(=O)c2ccc(O)cc2O)cc1	11.2µM	-	-	.	-78.9	.
O=C(N/N=C/C=C\c1ccccc1[N+](=O)[O-])c1ccco1	-	-	-	.	-	.
COc1ccc(/C=N/NC(=O)c2ccoc2C)cc1O	-	-	-	-	-	?
C/C(=N\NC(=S)NC(C)C)c1ccc2c(c1)OCCO2	?	-	-	?	?	?
Cc1ccc(N(Cc2ccco2)C(=O)c2ccc(N3CCCCC3)c([N+](=O)[O-])c2)cc1	?	-	-	23µM	-66	?
C#CCOCCOCCOCCNc1nc(N2CCN(C(=O)CCCCCCCCCCNC(=O)[C@H]([C@@H](C)CC)n3cc(CCCCN=C(N)N)nn3)CC2)nc(N2CCN(C(=O)CCCCCCCCCCNC(=O)[C@H](CCCCN)n3cc(C)nn3)CC2)n1	?	35µM	.	.	.	.
CCOC(=O)N1CCC(n2c(SCC(=O)N3CCC(C)CC3)nc3ccccc3c2=O)CC1	13µM	?	-	-	?	?
CC(C)(C)S(=O)(=O)/C(C#N)=N/Nc1ccc(Cl)cc1	?	?	-	-	-82.4	?
CCN(CC)S(=O)(=O)c1cccc(C(=O)N[C@H](C(=O)NCc2ccc(Cl)cc2)C(C)C)c1	?	?	-	10µM	-	12.6µM
COc1ccccc1-c1ccnc(-n2ncc(C(=O)NC(c3cccnc3)C(F)(F)F)c2C)n1 (stereo not drawn)	.	-	.	.	.	.
SMILES	HCV inh	FMDV inh	FBPA Giardia inh	Marburg entry inh	HCMV inh	Lassa entry inh
COc1ccc(-c2nc3cnccn3c2NCc2ccccc2)cc1SC1CCCCC1	10µM	?	.	.	.	.
COc1ccc(C(=O)NC2CC(=O)N(c3ccc4c(c3)OCCO4)C2)cc1 (stereo not drawn)	.	-	.	.	-	-
COc1cc([N+](=O)[O-])ccc1NC(=O)Nc1ccc2c(c1)OCCO2	7.08µM	-	-	?	-	.
N#CC1=C(N)Oc2cc(N)ccc2C1c1cccc(Br)c1 (stereo not drawn)	-	-	-	.	-74.7	.
CC1(C)NC(=O)N(C[C@@H](O)Cn2nnc3ccccc32)C1=O	.	.	.	-	.	.
Cc1ccc(-n2nc(C(=O)N(C)c3ccc(C)c(C)c3)c3c4ccccc4n(C)c3c2=O)cc1	.	-	.	-	-	?
CC(Oc1ccccc1)C(=O)Nc1nnc(S(=O)(=O)N2CCCCCC2)s1 (stereo not drawn)	-	-	-	.	-69!	-
COc1cc(C2NCC(c3ccc(Cl)cc3Cl)c3c2[nH]c2ccccc32)cc(OC)c1OC (stereo not drawn)	?	-	-	15.8µM	?	?
CC1CCN(C(=O)c2ccc3c(c2)N(Cc2ccccc2)C(=O)c2ccccc2S3(=O)=O)CC1	.	-	.	?	-61.1	-
O=C(NCc1ccco1)c1ccc(N2CCCCC2)c([N+](=O)[O-])c1	?	-	-	-	-	21µM
CC(C)(C)n1nnnc1C(c1cccc(C#N)c1)N1CCC(Cc2ccccc2)CC1 (stereo not drawn)	?	-	-	?	-	?
CCOC(=O)c1c(C)[n+](-c2ccc(C)cc2)c(CC)c2cc(OC)c(OC)cc12	?	-	-	.	-81.3	.
Cn1c(=O)c2c(c3ccccc31)OC(=O)CC2c1cccc(F)c1 (stereo not drawn)	.	-	.	-	-	-
COc1cc2c(cc1NC(=O)/C=C/c1ccc([N+](=O)[O-])cc1)oc1ccccc12	-	-	-	-	-	-
CCC[C@@H](CN1CCC[C@H]1CN1C(N)=NC[C@H]1CC(C)C)N1C[C@@H]([C@H](C)CC)N(CCCC2CCCC2)C1=N	2.82µM	-	.	.	-	.
Cn1c(=O)c2c(nc(NCc3ccco3)n2Cc2ccccc2Cl)n(C)c1=O	?	?	-	-	-	-
COc1cc(Nc2ccccn2)cc(C(=O)Nc2cccc(C(F)(F)F)c2)c1	?	?	-	.	-69!	.
CC1=C(C(=O)OCC2CCCCC2)C(c2ccc(F)cc2F)CC(=O)N1 (stereo not drawn)	.	?	.	?	-105	-
Cc1cc(Cl)n2c(nc3cc(F)c(F)cc32)c1C#N	?	17.8µM	-	12.6µM	-99.0	?
CC(=O)Nc1ccc(C=NNc2nnc(NN=Cc3ccc(NC(C)=O)cc3)c3ccccc23)cc1	22.4µM	-	.	?	-	1.58µM
Cc1cc2c(NCCc3ccccc3)ncnc2s1	5.6µM	-	?	7.1µM	-88	?
CC(=O)OC1CC(OC2C(O)CC(OC3C(O)CC(OC4CCC5(C)C(CCC6C5CCC5(C)C(C7=CC(=O)OC7)C(O)CC65O)C4)OC3C)OC2C)OC(C)C1OC1OC(CO)C(O)C(O)C1O (stereo not drawn)	?	?	.	0.18µM	-101	?
Cc1cc(C)c(C)c(OCCOCCN2CCN(C)CC2)c1	4µM	-	-	?	-	-
COC(=O)N[C@@H](c1ccco1)C(C(C)=O)C(=O)OC (stereo partly drawn)	.	.	.	-	.	?
COc1cc(/C=N/NC(=O)C(Cc2c[nH]c3ccccc23)NC(=O)OCc2ccccc2)cc([N+](=O)[O-])c1O (stereo not drawn)	-	-	-	-	-	6.31µM
CC(O)C#C[Si](C)(C)c1ccccc1 (stereo not drawn)	.	.	-	.	.	.
CC(C)c1ccc(OCc2cccc(C(=O)N/N=C/c3cccnc3)c2)cc1	?	-	-	1.41µM	-	?
COc1ccccc1CNS(=O)(=O)c1cc(C(=O)Nc2cccc(C(F)(F)F)c2)ccc1F	.	-	.	.	-67	?

Bioassay records (PubChem)
